Measurements: publication PMC4336329 (PLoS ONE, 2015)
Screen size: about 310,000 compounds; about 14,000 (4.5%) showed an effect of 50% or more. Effects have a minus sign here. The list comes from a sample in which strong results are over-represented; it also holds similar structures and randomly drawn compounds.

molecular target: human ether-à-go-go-related gene (hERG) potassium channel (human, UniProt Q12809); assay: primary screen, population patch clamp on CHO cells stably expressing hERG; higher = less effect of the substance
Sequence (Q12809 whole entry, looked up): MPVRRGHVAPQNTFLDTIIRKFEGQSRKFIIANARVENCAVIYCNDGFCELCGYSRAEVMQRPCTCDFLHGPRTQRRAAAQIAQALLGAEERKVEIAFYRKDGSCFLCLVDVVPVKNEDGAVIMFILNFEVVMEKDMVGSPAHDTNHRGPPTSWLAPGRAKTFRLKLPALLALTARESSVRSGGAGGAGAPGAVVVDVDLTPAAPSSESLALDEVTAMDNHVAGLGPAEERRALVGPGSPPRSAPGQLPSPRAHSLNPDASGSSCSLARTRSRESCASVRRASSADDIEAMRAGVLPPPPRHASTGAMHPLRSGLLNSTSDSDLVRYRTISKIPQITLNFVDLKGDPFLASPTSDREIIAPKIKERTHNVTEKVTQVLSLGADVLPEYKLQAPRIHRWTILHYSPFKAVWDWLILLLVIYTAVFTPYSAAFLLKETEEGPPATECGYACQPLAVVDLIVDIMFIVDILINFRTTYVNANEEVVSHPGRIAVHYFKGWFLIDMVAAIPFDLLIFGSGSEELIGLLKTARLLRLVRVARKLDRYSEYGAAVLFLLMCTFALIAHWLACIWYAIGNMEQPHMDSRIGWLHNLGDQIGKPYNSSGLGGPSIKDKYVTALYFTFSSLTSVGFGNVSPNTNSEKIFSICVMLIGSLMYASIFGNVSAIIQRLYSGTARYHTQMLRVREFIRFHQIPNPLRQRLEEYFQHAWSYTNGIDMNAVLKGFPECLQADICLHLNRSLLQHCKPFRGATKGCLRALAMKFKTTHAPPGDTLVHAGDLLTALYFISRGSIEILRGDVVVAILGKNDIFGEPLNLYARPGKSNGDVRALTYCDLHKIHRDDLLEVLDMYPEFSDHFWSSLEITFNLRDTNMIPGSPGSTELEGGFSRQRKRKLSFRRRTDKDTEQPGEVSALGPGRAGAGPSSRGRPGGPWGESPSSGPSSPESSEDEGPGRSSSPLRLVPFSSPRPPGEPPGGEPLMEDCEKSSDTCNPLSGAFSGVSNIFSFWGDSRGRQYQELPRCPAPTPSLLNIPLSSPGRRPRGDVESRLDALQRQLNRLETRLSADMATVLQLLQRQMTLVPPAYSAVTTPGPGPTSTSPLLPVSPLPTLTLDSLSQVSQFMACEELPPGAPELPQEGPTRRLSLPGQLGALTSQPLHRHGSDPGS
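Further: peak tail current of the secondary pulse compared with the same well before compound.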

Row | Compound | hERG current change (%, negative = inhibition) at 10uM [%]
1 | CN1CC(C(=O)c2ccc(F)cc2)C(c2c(F)cccc2Cl)C1 (centres unmarked) | -65.7
2 | CN(C)C(=O)/C(=C/c1ccc(-c2cccc([N+](=O)[O-])c2)o1)NC(=O)c1ccccc1 | -21.3
3 | COc1ccc(N2CCN(c3ccc(C(N)=O)cc3[N+](=O)[O-])CC2)cc1 | 2.51
4 | O=C(CN1CCN(C(=O)c2ccco2)CC1)NCc1ccc(Cl)cc1 | -64.4
5 | COC(=O)CC1C(=O)NCCN1C(=O)CSc1nc2cc(Cl)ccc2o1 (centres unmarked) | 13.5
6 | COc1cc2ccccc2cc1C(=O)N1CCCC1 | 7.7
7 | CCOC(=O)c1ccc2c(c1)nc(-c1ccc(F)cc1)c1nccn12 | 5.55
8 | O=C(c1ccco1)N(Cc1cccc(F)c1)C1CCS(=O)(=O)C1 (centres unmarked) | -5.78
9 | Cc1cc2sc3ccccc3c(=O)c2c(C)c1O | 21.6
10 | Cc1cccc(C)c1NC(=O)N1CCC(C(=O)c2ccc(F)cc2)CC1 | -22.6
11 | CCOC(=O)C1CCN(C(=O)c2ccc(SC)cc2OC)CC1 | -19.8
12 | CC(C)(C)n1nnnc1C(c1ccc2ncccc2c1)N1CCC(O)CC1 (centres unmarked) | 12.4
13 | CN(C)c1ccc(/C=C2\CC3C4CC=C5CC(O)CCC5(C)C4CCC3(C)C2=O)cc1 (centres unmarked) | 3.55
14 | CCOc1ccc(CSC2=NCCN2)cc1Cl.Cl | -50.9
15 | Nc1nc(NCCc2ccccc2)nc(NCc2ccccc2)c1[N+](=O)[O-] | 20.4
16 | Cc1ccc(/C=C/C(=O)NCCc2c[nH]c3ccccc23)o1 | -7.78
17 | COc1c(Cl)cc(Cl)cc1C(=O)Nc1ccc(CN2CCOCC2)cc1 | 8.37
18 | O=C(NCc1ccccc1F)C1CC(=O)N(c2ccc3c(c2)OCCO3)C1 (centres unmarked) | -2.83
19 | CCCCC(=O)N1CCN(c2nc3ccc(F)cc3s2)CC1 | -65.3
20 | Nc1nc(-c2ccccc2)nc2sc3c(c12)CCCC3 | 11.7
21 | O=[N+]([O-])c1ccc2nc(NCCCO)nc(-c3ccccc3)c2c1 | -22.7
22 | CCOC(=O)N1CCN(Cc2nc3cc(NC(=O)C(C)C)ccc3n2CC)CC1 | 14.3

Row | Compound | hERG current change (%, negative = inhibition) at 10uM [%]
23 | Clc1ccc(-c2nnc(-c3ccc(Br)cc3)c(N3CCSCC3)n2)cc1 | -11.9
24 | Cc1nc2scc(C)n2c(=O)c1S(=O)(=O)NCC1CCN(Cc2ccc(F)cc2)CC1 | -49.7
25 | CCOc1ccc(Cl)cc1S(=O)(=O)N1CCCC1 | -6.06
26 | Cc1c(NC(NC(=O)CF)C(Cl)(Cl)Cl)c(=O)n(-c2ccccc2)n1C (centres unmarked) | 4.94
27 | COc1cccc(CN(C)C(=O)c2cccnc2SC)c1OC | 9.74
28 | CCOC(=O)C1(CCOc2ccccc2)CCN(C(=O)CCSC)CC1 | -42
29 | CCc1cc2c(cc3c(=O)n(CC(=O)N4CCN(C)CC4)ncn32)s1 | -14.3
30 | COc1ccc(Br)cc1-c1nc2c(c(=O)[nH]c(=O)n2Cc2ccccc2)n1C | 5.42
31 | COc1cc(/C=N/Nc2cccc(C)c2)ccc1OC(=O)c1ccco1 | 23.4
32 | CC(=O)Nc1ccc(NC(=O)C2CCCN(S(=O)(=O)c3ccc(-n4cnnn4)cc3)C2)cc1 (centres unmarked) | 0.72
33 | CC(c1ccccc1)N1CC(C(=O)N2CCN(c3ccccc3)CC2)CC1=O (centres unmarked) | -27.2
34 | CN1CCN(C(=S)c2ccc(Cl)cc2)CC1 | 3.39
35 | O=[N+]([O-])c1ccc(CSc2nnc(SCc3ccc(Cl)cc3)s2)cc1 | 16.8
36 | COc1cccc2c(N/N=C/c3ccccc3)cc(C)nc12 | -9.04
37 | O=C1Cc2ccccc2Sc2ccc(Cl)cc21 | 16
38 | Oc1ccc(Br)cc1CNc1cnc2ccccc2c1 | 16.4
39 | CCOC(=O)c1cnc(SCC(=O)OC)nc1N | 52.5
40 | COC(=O)CCNC(=O)CCc1ccc(S(=O)(=O)N2CCCCCC2)cc1 | -12.1
41 | O=C(c1nc(SCc2ccc([N+](=O)[O-])cc2)n2ccccc12)C(F)(F)F | -71.1
42 | CCOc1ccc(-n2c(SCc3ccc(C#N)cc3)nnc2-c2cccnc2)cc1 | -71.9
43 | COCCN(C(=S)Nc1ccc(C(C)C)cc1)C(C)c1cccs1 (centres unmarked) | 8.26
44 | CCOC(=O)c1cnc2c(CC)cccc2c1NCCCN1CCOCC1 | -35.6

Row | Compound | hERG current change (%, negative = inhibition) at 10uM [%]
45 | COc1ccccc1C(=O)Nc1nnc(S(=O)(=O)N2CCCCCC2)s1 | 3.54
46 | COc1cccc(/C=N/NC(=O)CNC(=O)c2ccc(S(=O)(=O)N3CCOCC3)cc2)c1OC | -4.96
47 | CCOc1cc(C2C(C(=O)O)c3cc(OCC)c(OCC)cc3C(=O)N2C)ccc1O (centres unmarked) | 2.69
48 | O=C(Nc1nc2ccccc2[nH]1)c1cccc(S(=O)(=O)N2CCOCC2)c1 | -8.91
49 | CC1CCN(C(=O)c2ccc(Br)c(S(=O)(=O)N3CCOCC3)c2)CC1 | -3.74
50 | CCC(=O)Nc1ccc2c(c1)nc(CCN1CCCCC1)n2C | 7.26
51 | CCCOC(=O)c1ccc(-[n+]2c(-c3ccccc3)cc(-c3ccccc3)cc2-c2ccccc2)cc1.[O-][Cl+3]([O-])([O-])[O-] | -77.2
52 | COc1ccc(-c2nnn(Cc3nn[nH]n3)n2)cc1OC | 3.25
53 | Clc1ccc(OCCCN2CCCCC2)c(Br)c1.O=C(O)C(=O)O | -70.7
54 | COc1cccc(C2CC(=O)C3=C(C2)Nc2ccccc2N(C(=O)CCC(=O)O)C3c2ccc(F)cc2)c1 (centres unmarked) | 5.1
55 | CCCN(CC1CC1)CC(O)c1ccccc1.O=C(O)C(=O)O (centres unmarked) | 4.51
56 | COc1ccc(C(=O)Nc2cc(C)on2)cc1OC | 10
57 | Cn1nccc1C(=O)N1CCC(Cc2ccccc2)CC1 | -9.69
58 | CC(=O)Nc1ccc(NC(=O)C2CCN(C(=O)C3CC(=O)N(c4ccc(C)cc4)C3)CC2)cc1 (centres unmarked) | 12.4
59 | CCc1cc(C(=O)OC)c(NC(=O)C2CC(=O)NN2Cc2ccccc2)s1 (centres unmarked) | -29.7
60 | COc1ccc(-c2coc3c(CN4CCCCC4)c(O)c(CN4CCCCC4)c(O)c3c2=O)cc1 | -79.2
61 | O=C(O)C1CC=C(Cl)CC1C(=O)NCc1ccccc1 (centres unmarked) | 6.61
62 | Cc1nn(C)cc1/C=N/NC(=O)Cn1nccc1C | -1.28
63 | O=C(CN1CCOCC1)Nc1ccccc1Sc1ccccc1 | -31.3
64 | COc1ccc(NC(=O)N(Cc2cc3cc(C)ccc3[nH]c2=O)CC2CCCO2)cc1 (centres unmarked) | -25.2
65 | COc1cccc(-c2cccc(NC(=O)C3CCN(Cc4cnn(C)c4)CC3)c2)c1 | -15.6
66 | O=C(CN1C(=O)NC(c2ccccc2)(c2ccccc2)C1=O)N1CCOCC1 | 0.969

Row | Compound | hERG current change (%, negative = inhibition) at 10uM [%]
67 | Cc1ccc(S(=O)(=O)NCc2ccc(C(=O)N3CCN(c4ccc([N+](=O)[O-])cc4)CC3)cc2)cc1 | -70.7
68 | COc1ccc(OC)c2sc(NC(=O)c3ccc(S(=O)(=O)N4CCOCC4)cc3)nc12 | -2.05
69 | Cc1noc(C)c1CSCC(=O)N1CCN(c2ccc([N+](=O)[O-])cc2)CC1 | -76.8
70 | Cc1c(C(=O)N2CCN(c3ccccc3)CC2)sc2nc3n(c(=O)c12)CCC3 | 6.84
71 | COc1ccc(N2CCN(C(=O)c3ccc(F)cc3)CC2)c([N+](=O)[O-])c1 | -70.1
72 | O=C(N/N=C/c1cc(Cl)cc([N+](=O)[O-])c1O)C(O)(c1ccccc1)c1ccccc1 | -53
73 | Cl.c1cc(CNC23CC4CC(CC(C4)C2)C3)ccn1 | -20.2
74 | Cc1ccc(-n2nc3c(c2NC(=O)c2ccc4c(c2)OCO4)CS(=O)C3)cc1 (centres unmarked) | 7.09
75 | CCN(CC)CCCNC(=O)c1cc2c(=O)n(CC)c3ccccc3c2s1 | -14.9
76 | COc1ccc(SC[C@H](CC(C)C)N2CCN(CCc3ccccc3)CCC2=O)cc1 | -71.3
77 | CC1CCN(S(=O)(=O)c2ccc3[nH]c(=O)[nH]c3c2)CC1 | -3.58
78 | CC(=O)Nc1ccc(NC(=O)c2ccc(COc3ccccc3Br)o2)cc1 | 17.1
79 | CN1CCN(c2c(/C=N/O)c3ccccc3n2C)CC1 | -51.5
80 | CC(=O)Nc1ccc(OCc2cccc([N+](=O)[O-])c2)cc1 | 8.84
81 | N#Cc1ccc(-c2cn(-c3ccccc3)c3[n+]2CCCS3)cc1.[Br-] | 16.3
82 | CCN(CC(=O)NCc1ccc(Cl)cc1)C(=O)C(C)Sc1ccccc1 (centres unmarked) | -33.8
83 | C/C(=C\c1ccccc1)C(=O)N1CCN(Cc2ccc3c(c2)OCO3)CC1 | -51.6
84 | O=C(Nc1cccc(-c2cccc(Cl)c2)c1)C1CCN(Cc2ccc(CO)o2)CC1 | -68
85 | O=C(CN1CCN(C(=O)c2ccco2)CC1)Nc1ccccc1 | -13.9
86 | COc1ccc(OCC(=O)Nc2ccc3c(c2)nc(CCN2CCCC2)n3C)cc1 | -55
